What follows are molecules tested on KDR.

Kinases covered, KDR:
Cl.O=C(Nc1ccc(Oc2ccc3[nH]c(NC(=O)c4ccco4)nc3c2)cc1)Nc1cc(C(F)(F)F)ccc1F [GW683134A]
COc1cc2nccc(Nc3ccc(OCc4ccc(NC(C)=O)cc4)cc3)c2cc1OC [GW440135]
Cl.O=C(Nc1ccc(Oc2ccc3[nH]c(NC(=O)c4ccccc4)nc3c2)cc1)Nc1cc(C(F)(F)F)ccc1F [GW709042A]
Nc1ncnc2occ(-c3ccc(NC(=O)Nc4cc(C(F)(F)F)ccc4F)cc3)c12 [GW770249X]
COC(=O)Nc1nc2ccc(Oc3ccc(NC(=O)Nc4cc(C(F)(F)F)ccc4F)cc3)cc2s1.Cl [GW693917A]
CN1CCN(C(=O)c2ccc(NC(=O)Nc3ccc(N(C)c4ccnc(Nc5ccc(CS(C)(=O)=O)cc5)n4)cc3)cc2)CC1.Cl [GW830263A]
Cn1ccc2ncnc(Oc3ccc(NC(=O)Nc4ccccc4)cc3)c21 [TPKI-69]

Source: paper PMC7826789 (International Journal of Molecular Sciences, 2021)
